Screening data as filed in PubChem BioAssay.
HepG2 viability = qHTS for Inhibitors of TGF-b: Cytotox Counterscreen; HepG2 CAGA-GFP viability, ATP luminescence, 18 h; Potency, µM (titrated, usually from 46.1 µM), actives largely listed as cytotoxic; hit rate 0.76% among 410,000; AID 588856, 2011
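CellTiter-Glo luminescence gave cytotoxicity after 18 hours at 37 degrees C. The cells were HepG2 CAGA-GFP in 1% FBS DMEM, stimulated with 500 pg/mL TGF-beta after compound addition. %Activity was normalised to no-cell wells (complete cell-killing) and DMSO (no toxicity), and curves were fitted and classified.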
TGFb SMAD3 inh = qHTS for Inhibitors of TGF-b | HepG2 CAGA-GFP TGF-b/SMAD3 reporter, GFP fluorescence, 18 h; TGF-beta stimulated, 500 pg/mL final | Potency, µM (highest dose often 46.1 µM), actives largely listed as inhibitors | hit rate 1.2% among 410,000 | AID 588855, 2011; note: nearly all actives have a fitted effect of over 65% in size
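HEPG2 CAGA-GFP reporter cells (1000/well, DMEM with 1% FBS) received compounds, then recombinant TGF-beta at 500 pg/mL final for 18 hours at 37 degrees C. Per-cell GFP summed per well was normalised to unstimulated and stimulated DMSO controls before curve fitting.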
TDP1 block = qHTS Assay for Inhibitors of Tyrosyl-DNA Phosphodiesterase (TDP1) | AID 485290, 2010 | hit rate 0.28% among 350,000 | recombinant TDP1, AlphaScreen DNA substrate cleavage | Potency, µM (series often up to 130 µM), most hits filed as inhibitors; note: nearly all actives have a fitted effect of over 40% in size
Target sequence (Q9NUW8 whole entry, looked up): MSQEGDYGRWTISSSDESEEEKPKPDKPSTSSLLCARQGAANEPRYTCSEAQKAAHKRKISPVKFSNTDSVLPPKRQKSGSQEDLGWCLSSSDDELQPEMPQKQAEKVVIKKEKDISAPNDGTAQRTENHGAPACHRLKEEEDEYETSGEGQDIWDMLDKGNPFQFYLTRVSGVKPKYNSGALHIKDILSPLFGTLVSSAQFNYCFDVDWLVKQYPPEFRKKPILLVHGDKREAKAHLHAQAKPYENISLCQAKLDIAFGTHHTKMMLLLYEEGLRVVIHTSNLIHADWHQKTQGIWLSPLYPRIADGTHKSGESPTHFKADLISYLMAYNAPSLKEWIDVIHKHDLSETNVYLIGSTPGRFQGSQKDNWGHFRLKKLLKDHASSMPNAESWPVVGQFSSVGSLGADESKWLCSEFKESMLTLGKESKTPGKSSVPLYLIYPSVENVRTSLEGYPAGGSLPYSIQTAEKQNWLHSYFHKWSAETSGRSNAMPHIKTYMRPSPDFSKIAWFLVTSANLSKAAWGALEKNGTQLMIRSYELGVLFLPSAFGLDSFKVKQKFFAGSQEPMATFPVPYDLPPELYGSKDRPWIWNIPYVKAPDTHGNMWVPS
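Tdp1 1 nM final; 15 min RT w/ cpd; substrate 15 nM, 5 min; beads 10 ug/ml, 10 min; AlphaScreen read. Neg ctrl: no enzyme.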
TDP1 cell noCPT = qHTS for Inhibitors of human tyrosyl-DNA phosphodiesterase 1 (TDP1): qHTS in cells in absence of CPT. Potency, µM (titrated, usually from 46.2 µM), hits mostly inhibitors. DT40 Tdp1-/- hTDP1 cells, no CPT, ATP luminescence, 48 h. AID 686978, 2013. hit rate 15% among 420,000; note: nearly all actives have a fitted effect of over 55% in size
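Luminescent ATP content (CellTiter-Glo) served as the growth readout. Knockout chicken DT40 cells expressing human TDP1 were exposed to compounds without camptothecin for a minimum 48 hr at 37 °C.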
TDP1 cell CPT = qHTS for Inhibitors of human tyrosyl-DNA phosphodiesterase 1 (TDP1): qHTS in cells in presence of CPT; Potency, µM (titrated, usually from 46.2 µM), usual class: inhibitors; hit rate 12% among 420,000; AID 686979, 2013; chicken DT40 Tdp1-/-;hTDP1 cells + 20 nM CPT, ATP luminescence, 48 h; note: nearly all actives have a fitted effect of over 55% in size
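Chicken DT40 Tdp1-/- cells stably complemented with human TDP1 were seeded at 400 cells/well in medium containing 20 nM camptothecin, exposed to pin-transferred compounds, and grown at 37 °C for at least 48 hr. Viability was read as ATP luminescence.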
IL1B secr inh = qHTS for Inhibitors of Inflammasome Signaling: IL-1-beta AlphaLISA Primary Screen; activity change, % at 57.5 µM; THP-1 LPS/ATP IL-1B secretion, AlphaLISA, 16 h; hits give low values; hit rate 4.7% among 360,000; in the data active = activity change below about -50%; inconclusive = mostly about -30% to -49%
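THP-1 cells pretreated 1 hr with compounds (up to 57.5 uM final), then stimulated with LPS (250 ng/mL final) plus ATP (1.25 mM final); secreted IL-1B measured by AlphaLISA after 16 hr, decreased signal indicating inhibition.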
Each line names hits and unclear results; the compound was inactive in the other large screens. This is a sample that favours compounds with a hit; in the whole collection about 19% have one here. Unless noted, calls come from the whole dose curve; as a rule, active = well fitted curve in the direction sought with a large enough effect; inconclusive = small, poorly fitted or top-dose-only effect, or another doubt; inactive = no such curve, though single readings can be large; an effect the other way counts as inactive or inconclusive.

CCOCCC(=O)Nc1ccc2c(c1)c(=O)n(C)n2C/C=C/c1ccccc1	TDP1 cell noCPT 3.26µM, TDP1 cell CPT 4.61µM (no result: TDP1 block)
O=C(Nc1c(-c2ccccc2)nc2ccccn12)c1ccc(Br)cc1	TGFb SMAD3 inh inconclusive, TDP1 cell noCPT inconclusive, TDP1 cell CPT inconclusive (no result: IL1B secr inh)
Nn1c(-c2ccccc2)nc2cc(Cl)ccc2c1=O	none (no result: TDP1 block)
Cc1nc(N2CCN(Cc3ccccc3)CC2)nc2c1C(=O)CCC2	TGFb SMAD3 inh inconclusive, TDP1 cell noCPT 16µM, TDP1 cell CPT 23µM
CC(=O)OCc1cnc(C)c2oc(=O)c(C(=O)Nc3cc(F)ccc3C)cc12	none (no result: IL1B secr inh)
Nc1ccc(C(=O)N/N=C/c2cn(Cc3ccccc3F)c3ccccc23)cc1	TDP1 cell noCPT inconclusive, TDP1 cell CPT inconclusive, IL1B secr inh -66.7
CC(=O)N1CCCC1c1nc2ccccc2n1Cc1ccccc1 (stereo unspecified)	none (no result: IL1B secr inh)
O=C1C2CC=CCC2C(=O)N1c1ccc(OCC(O)Cn2nnc3ccccc32)cc1 (stereo unspecified)	TGFb SMAD3 inh inconclusive, TDP1 cell noCPT 23µM, TDP1 cell CPT inconclusive
COc1ccc(-c2noc(N3CCCC(C(=O)Nc4ccc(F)cc4F)C3)n2)cc1 (stereo unspecified)	TDP1 cell noCPT inconclusive, TDP1 cell CPT inconclusive (no result: TDP1 block)
Cc1onc(-c2ccccc2)c1-c1nnc(CN2CCN(S(=O)(=O)c3ccccc3F)CC2)o1	TGFb SMAD3 inh inconclusive, TDP1 cell noCPT inconclusive, TDP1 cell CPT 20.6µM
O=C(O)c1cccc(N2C(=O)C=CC2=O)c1	TDP1 cell noCPT inconclusive, TDP1 cell CPT inconclusive (no result: TDP1 block)
CCN(Cc1ccccc1)C(=O)Cc1c[nH]c2ccccc12	none
O=C(COc1ccc2c(c1)C(=O)CC1(CCCCC1)O2)NCc1ccccc1	TDP1 cell noCPT 21µM, TDP1 cell CPT inconclusive
Cc1ccc(OCCCCCN2CCOCC2)cc1	none (no result: TDP1 block)
COc1ccccc1OCCn1c(NC(=O)c2ccccc2Cl)nc2ccccc21	TDP1 cell noCPT 16.4µM, TDP1 cell CPT 23.1µM (no result: IL1B secr inh)
COC(=O)C1CCCN1S(=O)(=O)c1ccccc1NC(=O)c1cc(OC)c(OC)c(OC)c1 (stereo unspecified)	TDP1 cell CPT 15µM (no result: TDP1 block)
Cc1cc(=O)n2nc(N3CCC(C(=O)Nc4ccc(C)c(Cl)c4)CC3)sc2n1	TGFb SMAD3 inh inconclusive, TDP1 cell CPT inconclusive (no result: IL1B secr inh)
O=C(Nc1cc(C(F)(F)F)cc(C(F)(F)F)c1)c1cc(Cl)ccc1O	none (no result: HepG2 viability, TGFb SMAD3 inh, TDP1 cell noCPT, TDP1 cell CPT, IL1B secr inh)
O=C(c1cnccn1)N1CCC2(CC1)CCN(c1ccccn1)CC2	none (no result: HepG2 viability, TGFb SMAD3 inh, TDP1 block, IL1B secr inh)
CCOc1ccc(NC(=O)c2ccc3c(c2)nnn3C2CCCC2)cc1	TGFb SMAD3 inh inconclusive, TDP1 cell noCPT inconclusive (no result: IL1B secr inh)
CCc1ccc(NC(=O)Cn2cc([N+](=O)[O-])nc2C)cc1	none (no result: TDP1 block)
COc1cc(NC(=O)COC(=O)CSc2cc(C)ccc2C)c(C)cc1[N+](=O)[O-]	none
CCN1CCCC1CNC(=O)c1cnn(-c2nccc(-c3cc(OC)ccc3OC)n2)c1C (stereo unspecified)	none (no result: HepG2 viability, TGFb SMAD3 inh, TDP1 block, IL1B secr inh)
Cc1cccc(C(=O)N2CC3(C)CC2CC(C)(C)C3)c1 (stereo unspecified)	TDP1 cell noCPT 23µM, TDP1 cell CPT 21µM
CCOC(=O)C1CCN(C(=O)C2CCN(C3=NS(=O)(=O)C(c4ccc(C)c(C)c4)=C3C)CC2)CC1	TGFb SMAD3 inh inconclusive, TDP1 cell noCPT inconclusive, TDP1 cell CPT 16µM (no result: IL1B secr inh)
N#Cc1ccccc1S(=O)(=O)N1CCN(CC(=O)Nc2ccccc2C(=O)NC2CC2)CC1	none
O=S(=O)(c1cccc(C(F)(F)F)c1)N1CCCC1c1cccnc1 (stereo unspecified)	TDP1 cell noCPT inconclusive (no result: IL1B secr inh)
CS(=O)(=O)N1CCC(C(=O)Nc2cccc(C(F)(F)F)c2)CC1	none
O=C(c1cnccn1)N1CCC2(CC1)CN(Cc1nccs1)C2	none (no result: HepG2 viability, TGFb SMAD3 inh, TDP1 block, IL1B secr inh)
CN(C)C/C(Cl)=C(\Cl)c1ccccc1	TDP1 cell noCPT 5.17µM, TDP1 cell CPT 5.17µM
CCCC1=C(C(=O)OCC)C(c2c(C)nn(-c3ccccc3)c2Cl)C(C#N)=C(N)O1 (stereo unspecified)	TDP1 cell noCPT 20.6µM, TDP1 cell CPT inconclusive
O=C(C1CCN(S(=O)(=O)c2ccccc2[N+](=O)[O-])CC1)N1CCOCC1	none
COc1ccc(C(=O)COC(=O)CCc2ccccc2)cc1	none (no result: TDP1 block)
COc1cccc(CN2C(=O)c3ccccc3Sc3ccc(C(=O)NCc4ccccc4)cc32)c1	none (no result: IL1B secr inh)
CCC1(CC)NC(=O)N(CC(=O)OCC(=O)Nc2ccc(OC(F)(F)F)cc2)C1=O	none
CCc1ccc(Sc2cc(C(=O)NCCCN3CCCC(C)C3)c3ccccc3n2)cc1 (stereo unspecified)	TGFb SMAD3 inh inconclusive, TDP1 cell noCPT inconclusive, TDP1 cell CPT inconclusive (no result: IL1B secr inh)
COc1ccc(NS(=O)(=O)c2cc(NC(=O)c3ccccn3)ccc2OC)cc1Br	TDP1 cell CPT inconclusive, IL1B secr inh -56.4
CCN(CC)CCN(C(=O)c1cc2c(ccc3ccccc32)oc1=O)c1nc2cc3c(cc2s1)OCCO3	TGFb SMAD3 inh 13µM, TDP1 cell noCPT 21µM, TDP1 cell CPT 18µM, IL1B secr inh -61
CCOC(=O)c1ccc(NS(=O)(=O)c2ccc3oc(=O)[nH]c3c2)cc1	none
Cc1c(C(=O)N2CCCC2(C)C(=O)NCC(C)C)oc2ccccc12 (stereo unspecified)	none (no result: TDP1 block)
CC(=O)N(c1ccccc1)c1ccccc1[N+](=O)[O-]	TDP1 cell noCPT 25.9µM, TDP1 cell CPT inconclusive (no result: TDP1 block)
Clc1ccc(-c2ccc(CNCC3CCCO3)o2)cc1 (stereo unspecified)	TDP1 cell noCPT inconclusive, IL1B secr inh -76.9 (no result: TDP1 block)
COc1ccc(C(=O)NC(c2ccccc2Cl)c2cc(Cl)c3cccnc3c2O)cc1 (stereo unspecified)	HepG2 viability 11µM, TGFb SMAD3 inh 10µM, TDP1 cell noCPT 13µM, TDP1 cell CPT 8.2µM (no result: IL1B secr inh)
COc1ccc(NS(=O)(=O)c2ccc3c(c2)NC(=O)CO3)c(OC)c1	none
CCOc1cc(CNCCO)cc(Br)c1OCc1ccccc1	TGFb SMAD3 inh inconclusive, TDP1 cell noCPT 16.4µM, TDP1 cell CPT 18.4µM, IL1B secr inh -80.0
